# Bioassay records from PubChem BioAssay.
# Most compounds without a hit are left out; they make up all but 1.1% or so of the library.
# APOBEC3A inh – inhibitors of human APOBEC3A DNA deaminase | recombinant A3A, FAM/TAMRA ssDNA deamination fluorescence | 0.41% of 330,000 active | inhibition, % at 20 µM;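 active = at least 40% inhibition at 20 µM here, with at most 30% in a related deaminase screen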
# Target sequence (P31941 whole entry, looked up): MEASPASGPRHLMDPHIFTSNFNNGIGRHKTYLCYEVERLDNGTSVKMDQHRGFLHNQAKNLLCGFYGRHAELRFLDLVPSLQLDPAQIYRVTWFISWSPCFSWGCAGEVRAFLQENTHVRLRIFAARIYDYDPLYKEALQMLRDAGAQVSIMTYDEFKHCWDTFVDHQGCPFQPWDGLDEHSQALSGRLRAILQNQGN
# MIN6 prolif – induces beta-cell replication in MIN6 cells; 0.29% of 330,000 active; MIN6 cells proliferation, ATPlite luminescence, 48 h; cells starved in 0.2% serum; 100% = growth in 10% serum; AID 2380; proliferation, % at 10 µM;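 active = compounds whose signal lies at least 3.5 SD above the mean of all wells on their plate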
# Bfl-1 A1 inh – inhibitors of the anti-apoptotic protein A1, read as caspase activation; MEF A1-2A-BIM cells, Caspase-Glo 3/7 luminescence, 3 h; percent of clofoctol response, vehicle zero; caspase activation, % (no concentration beside the values); 0.066% of 330,000 active; AID 2462;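 active = over half of replicate activation scores above 10%, or exactly half above 10 with the replicate mean above 10; inconclusive = replicate mean below 10 yet half the replicates above 10; inactive = over half of replicates below 10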
# A3G deaminase – blocks human APOBEC3G single-stranded DNA deamination; inhibition, % at 20 µM; 0.28% of 330,000 active; recombinant A3G, ssDNA deamination FAM/TAMRA fluorescence;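 active = inhibition of at least 40% at 20 µM, with no more than 30% in the related APOBEC3A deaminase screen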
# Target sequence (Q9HC16 whole entry, looked up): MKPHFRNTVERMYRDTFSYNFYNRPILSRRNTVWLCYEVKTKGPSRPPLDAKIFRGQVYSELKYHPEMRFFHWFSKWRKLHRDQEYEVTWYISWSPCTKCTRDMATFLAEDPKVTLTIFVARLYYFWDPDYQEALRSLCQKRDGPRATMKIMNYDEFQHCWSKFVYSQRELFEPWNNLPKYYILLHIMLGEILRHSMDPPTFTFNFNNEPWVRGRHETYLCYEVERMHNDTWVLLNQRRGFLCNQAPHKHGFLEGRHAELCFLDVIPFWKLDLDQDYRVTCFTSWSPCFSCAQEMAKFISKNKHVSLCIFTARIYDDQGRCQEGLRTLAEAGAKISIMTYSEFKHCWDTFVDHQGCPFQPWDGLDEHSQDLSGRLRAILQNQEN
# Hits are given with their value; 0 = inactive; ? = inconclusive; - = no result given.
SMILES,APOBEC3A inh,MIN6 prolif,Bfl-1 A1 inh,A3G deaminase
CCS(=O)(=O)c1ncc(Cl)c(C(=O)Nc2ccc(S(=O)(=O)N3CCCC(C)C3)cc2)n1 (stereo not drawn),0,0,49,0
CCn1c(SCc2ccc(Cl)c(Cl)c2)nnc1C(C)NC(=O)c1ccc(OC)cc1 (stereo not drawn),0,0,0,0
O=C(NCc1ccc(/C=N\NC(=O)C(=O)Nc2ccccc2Br)o1)C(=O)Nc1ccccc1,0,0,11,0
CCOC(=O)c1sc(N)c(C(=O)OC)c1C,0,0,0,0
CCC1CCCCN1S(=O)(=O)c1ccc(NC(=O)c2nc(S(C)(=O)=O)ncc2Cl)cc1 (stereo not drawn),0,0,11,0
O=C(Cn1[nH]c(=O)c2ccccc2c1=O)OCC(=O)N1CCc2ccccc2C1,0,0,8.3,0
Cc1cc(C)cc(N(CCC#N)C(=O)COC(=O)C2CCN(S(=O)(=O)c3ccc(C)c(C)c3)CC2)c1,0,0,0,0
Cc1c(Cl)sn(-c2ccc(Cl)cc2)c1=O,0,0,-,44
COc1ccc(-c2nn(-c3ccccc3)cc2/C=C/C(=O)OCC(=O)Nc2ccccc2C#N)cc1,0,0,24,0
CC1CN(S(=O)(=O)c2cc(C(=O)NC(C)c3cccnc3)ccc2Cl)CC(C)O1 (stereo not drawn),0,0,0,0
CC(=O)c1ccc(OCC(C)Oc2ccc(C#N)cc2)cc1 (stereo not drawn),0,0,0,0
CCCCc1ccc(NC(=O)CN(C)CC(=O)Nc2ccccc2Cl)cc1,0,0,18,0
O=C1/C(=C\c2c(NCCOCCO)nc3ccccn3c2=O)SC(=S)N1Cc1ccco1,0,0,9.1,0
CCOc1cc(C(=O)N2CCC(CC3CC(c4cccc(Br)c4)=NO3)(C(=O)NCC3CCCCC3)CC2)cc(OCC)c1OCC (stereo not drawn),0,0,0,0
CN(C)CCCN(C(=O)c1cc2cc([N+](=O)[O-])ccc2s1)c1nc2cc3c(cc2s1)OCCO3,0,0,8.4,0
CCN(CC(=O)NC(C)(C)C)Cc1cc(=O)n2c(-c3ccccc3)csc2n1,0,0,0,0
Cc1cccc(N2CCN(C(=O)Cn3sc4nc(C)cc(C)c4c3=O)CC2C)c1 (stereo not drawn),0,0,0,53
Cc1cccc(CS(=O)(=O)c2ncc(Cl)c(C(=O)Nc3nnc(C(C)C)s3)n2)c1,0,0,8.1,0
CC(=O)Nc1nc(-c2cccc3ccccc23)cs1,0,0,0,0
O=[N+]([O-])c1ccc(N2CCN(S(=O)(=O)c3ccccc3[N+](=O)[O-])CC2)cc1N1CCc2ccccc2C1,0,6.0,0,0
CSC(SC)=C(C#N)C(=O)c1ccccc1,0,0,6.7,0
CCN(CC(=O)Nc1c(F)cccc1F)C(=O)/C=C/c1ccc(OCC#N)c(OC)c1,0,0,0,0
O=C1/C(=C\c2ccco2)CCC/C1=C\c1ccco1,87,0,0,0
O=c1[nH]ncc2c3ccccc3n(Cc3ccccc3)c12,0,0,0,0
CC(OC(=O)Cn1[nH]c(=O)c2ccccc2c1=O)C(=O)NC1(C#N)CCCCC1 (stereo not drawn),0,0,0,0
SMILES,APOBEC3A inh,MIN6 prolif,Bfl-1 A1 inh,A3G deaminase
COc1ccc(-c2cc(=O)oc3c(C)c(OC(=O)c4cccs4)ccc23)cc1,0,0,17,0
Cc1ccc(SCC(=O)NNC(=O)c2cncc(Br)c2)cc1,0,0,0,0
Nc1nc2c(s1)CCc1c-2cnn1-c1ccccc1,0,0,0,54
CCOc1ccc(N2CC(C(=O)N3CCc4ccccc43)CC2=O)cc1 (stereo not drawn),0,0,0,0
Oc1ccccc1C=NC(c1ccccc1)C(O)c1ccccc1 (stereo not drawn),0,0,0,0
COc1ccccc1C(=O)Nc1cc(Cl)ccc1O,0,0,0,0
CC(C)CCN(C(=O)Cc1ccc(Cl)c(Cl)c1)c1c(N)n(Cc2ccccc2)c(=O)[nH]c1=O,0,0,12,0
c1ccc(Cc2nn3c(Cn4nnc5ccccc54)nnc3s2)cc1,0,0,21,0
COCCNC(=O)c1cc(C(=O)CC(C)C)c[nH]1,0,0,0,0
CCOC(=O)C1=C(COC(=O)CCCOc2ccccc2)NC(=O)NC1C (stereo not drawn),0,0,-,0
CCN(c1cccc(C)c1)S(=O)(=O)c1cc2c3c(c1)CCN3C(=O)CC2,0,0,0,0
COc1ccc(C(=O)N=C2CCC(C#N)=C3c4cc(OC)c(OC)cc4CCN23)cc1,0,7.2,0,0
C/C(=N\NC(=O)COc1ccc(C#N)cc1)c1ccccc1OC(F)F,0,6.9,0,0
Cc1cccc(/C=N/n2c(-c3ccccn3)n[nH]c2=S)c1,0,0,0,57
COc1cccc(-c2cccc(NC(=O)C3CCN(Cc4ccon4)CC3)c2)c1,0,0,0,0
Cc1ccc(CCNC(=O)c2cccc(NC3=NC4CS(=O)(=O)CC4S3)c2)cc1 (stereo not drawn),0,0,0,0
CCOc1ccc2nc(NCCNC(=O)Nc3cccc(C)c3)c(C#N)cc2c1,0,0,7.5,0
O=C(O)c1cccnc1SCC(=O)N1CCCc2ccccc21,0,0,0,0
C=CC[N+]1(CC=C)CCOCC1,0,0,8.6,0
CCOc1ccc(N(CC(=O)NCCSCc2ccccc2)S(C)(=O)=O)cc1,0,0,0,0
Cc1ccc(S(=O)(=O)Nc2c(Cl)c(Cl)c(O)c3ccccc23)cc1,0,0,0,82
O=C(COC(=O)c1ccc(O)cc1)Nc1cccc(S(=O)(=O)NC2=NCCCCC2)c1,0,0,0,0
Cc1ccc(C)c(NC(=O)C2CC(O)CN2C(=O)OCc2ccccc2)c1 (stereo not drawn),0,0,0,0
O=C(Cc1cccc(F)c1F)NC1CCCN(Cc2ccc(Cl)cc2)C1 (stereo not drawn),0,0,0,0
CC(C)(C)N(Cc1ccccc1)C(=O)COC(=O)CNC(=O)c1ccco1,0,0,16,0
SMILES,APOBEC3A inh,MIN6 prolif,Bfl-1 A1 inh,A3G deaminase
CCOc1cccc(C(=O)Nc2cccc(-c3nnc(-c4ccccc4)o3)c2)c1,0,0,0,0
CS(=O)(=O)Nc1ccc(C2=NN(C(=O)c3cccc(F)c3)C(c3cccs3)C2)cc1 (stereo not drawn),0,0,5.4,0
CCN(C(=O)CSc1nc2ccc(Cl)cc2[nH]1)C1CCS(=O)(=O)C1 (stereo not drawn),0,0,0,0
Cc1cccc(N2CCN(C(=O)Cn3nc(C)n4cccc4c3=O)CC2C)c1 (stereo not drawn),0,0,0,0
COc1ccc(C2C(O)C(c3c[nH]c4ccccc34)=NN2C(=O)CCl)cc1 (stereo not drawn),0,0,8.0,0
CC(Sc1ccc(Br)cc1)C(N)=O (stereo not drawn),102,0,0,0
Cc1ccc(NC(=O)c2cc(N3C(=O)C=CC3=O)ccc2N2CCOCC2)cc1Cl,-,-,15,-
O=C(CC1CC2CCC1C2)N1CCN(S(=O)(=O)c2ccccc2C(F)(F)F)CC1 (stereo not drawn),0,0,8.6,0
Cc1nc(SCc2nc3c([N+](=O)[O-])cccc3[nH]2)c2oc3ccccc3c2n1,0,0,17,0
Cc1ccc2[nH]c3c(c2c1)CCCC3NC(=O)CCl (stereo not drawn),0,0,5.3,0
O=C(COC(=O)c1ccc(Br)c(S(=O)(=O)N2CCOCC2)c1)NCCc1ccccc1,0,0,0,0
